Measured values: PubChem BioAssay (NCI)
This is part of a sample that, as a whole, favours compounds with a hit. Of some 83,000 tested, about 20% had one in any assay.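 For each line, cells grew in 96-well plates with the test compound present at a single concentration for 48 hours.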 Unmarked numbers belong to inactive results. The source made the active and inactive calls. The calls were made as follows: active = growth percent below 10; inactive = the rest.

Legend:
Assay in all cases: NCI-60 one-dose screen, 48 h (100 = growth as untreated, 0 = no growth, -100 = all killed)
Conditions in all cases: 10 µM unless noted
[1] = tested on: T-47D breast
[2] = tested on: BT-549 breast
[3] = tested on: MDA-MB-435 melanoma
[4] = tested on: SW-620 colon
[5] = tested on: MCF7 breast
[6] = tested on: HCT-116 colon
[7] = tested on: HCC-2998 colon
[8] = tested on: KM12 colon

Structure (SMILES)	growth [1]	growth [2]	growth [3]	growth [4]	growth [5]	growth [6]	growth [7]	growth [8]
C=CCn1c(SCC(=O)Nc2cccc(C(=O)/C=C/c3ccc(Cl)cc3)c2)nc2ccccc2c1=O	78.6%	94.6%	92.3%	77.4%	28.3%	15.4%	94.8%	88%
CS(=O)(=O)c1nccc(-c2c(-c3ccc(F)c(OCCc4ccc(F)cc4)c3)nc3sccn23)n1	-75.5% (active)	57.2%	87.2%	67.1%	-61% (active)	47.6%	-91% (active)	-42.9% (active)
O=C1NC(=O)c2c1c1c3ccccc3ccc1c1[nH]c3ccccc3c21	11.8%	7.84% (active)	9.08% (active)	28.2%	3.61% (active)	14.4%	46.1%	
O=C(NCCNc1cc(-c2cn(-c3ccccc3)nc2-c2cccc(O)c2)ccn1)Nc1ccc(Cl)c(C(F)(F)F)c1	67.3%	98%	52.8%	46.8%	10.4%	50.6%	-77.7% (active)	37.9%
COc1ccc(-c2ccc3c4c(cccc24)C(=O)N(N2C(=O)c4cccc5cccc(c45)C2=O)C3=O)cc1	98%	106%	98.8%	96.2%	15.6%	96.8%	114%	
Cc1cc(C(=O)Nc2ccc(SC#N)cc2)c(C)o1	84.1%	75.4%	103%	104%	88.1%	96.1%	107%	89%
CCCCCc1ccc(S(=O)(=O)N(C(C)=O)c2cccc(-c3csc(N(CCN4CCN(C)CC4)C(C)=O)n3)c2)cc1	50.4%	91.3%	-73% (active)	-26.5% (active)	-66.2% (active)	-66.2% (active)	-81.2% (active)	27.4%
C#C[C@]1(O)CC[C@H]2[C@@H]3CC=C4c5sc(Nc6cccc(C)n6)nc5CC[C@]4(C)[C@H]3CC[C@@]21C	37.7%	23.1%	-41.5% (active)	-22.6% (active)	-41.5% (active)	14.4%	47.5%	
CCN(CC)CCN1C(=O)c2c(c3c4cc(Br)ccc4[nH]c3c3ccc4ccccc4c23)C1=O	-34.5% (active)	61.8%	-94.7% (active)	-61.6% (active)	-80% (active)	-80.1% (active)	-89.5% (active)	
Oc1ccc(CSc2nnc(-c3ccc(Oc4ccccc4)cc3)n2-c2ccccc2)c2cccnc12	4.84% (active)	21.7%	13.7%	12.8%	4.86% (active)	14.5%	30.3%	17.7%
COc1ccc2c(c1)oc1c3[nH]c4ccccc4c3c3c(c21)C(=O)N(O)C3=O	10.8%	40.9%	53.2%	34.3%	15.7%	21.5%	84.7%	48%
CSc1nccc(-c2c(-c3ccc(F)c(OCc4ccc(F)cc4)c3)nc3sccn23)n1	65.9%	71.3%	59.7%	48.9%	65%	51.3%	93.4%	80.1%
Clc1ccc(-c2csc(N/N=C/c3nc4ccccc4n3C3CC3)n2)cc1	111%	103%	98.9%	107%	94.2%	96.3%	105%	
CCOC(=O)C1=C(C)Nc2nc3ccccc3n2C1c1ccccc1 (stereo not drawn)	95.5%	101%	96.6%	87.8%	87.8%	69.1%	114%	98.1%
C=C(C)[C@@H]1CC[C@]2(C(=O)NCCCN(CCC#N)CCC#N)CC[C@]3(C)[C@H](CC[C@@H]4[C@@]5(C)CCC(=O)C(C)(C)[C@@H]5CC[C@]43C)[C@@H]12	91.2%	118%	101%	100%	84.9%	97.1%	104%	95.9%
Cc1ccc(S(=O)(=O)N/N=C/c2cn(-c3ccc(F)cc3)nc2-c2ccc(S(C)(=O)=O)cc2)cc1	98.5%	105%	100%	103%	95.7%	107%	108%	102%
